Mac1 fbg enh – CD11b/CD18-fibrinogen binding enhancement; P05107+P11215; K562 CD11b/CD18 adhesion to fibrinogen, ATPlite luminescence; activation, % at 10 µM; actives 0.07% (n = 93,000);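 active means 10 µM primary screen giving 50% or more activity, confirmed by 40% or more on retest at that dose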
Target sequence (P05107 whole entry, looked up, other chains not shown): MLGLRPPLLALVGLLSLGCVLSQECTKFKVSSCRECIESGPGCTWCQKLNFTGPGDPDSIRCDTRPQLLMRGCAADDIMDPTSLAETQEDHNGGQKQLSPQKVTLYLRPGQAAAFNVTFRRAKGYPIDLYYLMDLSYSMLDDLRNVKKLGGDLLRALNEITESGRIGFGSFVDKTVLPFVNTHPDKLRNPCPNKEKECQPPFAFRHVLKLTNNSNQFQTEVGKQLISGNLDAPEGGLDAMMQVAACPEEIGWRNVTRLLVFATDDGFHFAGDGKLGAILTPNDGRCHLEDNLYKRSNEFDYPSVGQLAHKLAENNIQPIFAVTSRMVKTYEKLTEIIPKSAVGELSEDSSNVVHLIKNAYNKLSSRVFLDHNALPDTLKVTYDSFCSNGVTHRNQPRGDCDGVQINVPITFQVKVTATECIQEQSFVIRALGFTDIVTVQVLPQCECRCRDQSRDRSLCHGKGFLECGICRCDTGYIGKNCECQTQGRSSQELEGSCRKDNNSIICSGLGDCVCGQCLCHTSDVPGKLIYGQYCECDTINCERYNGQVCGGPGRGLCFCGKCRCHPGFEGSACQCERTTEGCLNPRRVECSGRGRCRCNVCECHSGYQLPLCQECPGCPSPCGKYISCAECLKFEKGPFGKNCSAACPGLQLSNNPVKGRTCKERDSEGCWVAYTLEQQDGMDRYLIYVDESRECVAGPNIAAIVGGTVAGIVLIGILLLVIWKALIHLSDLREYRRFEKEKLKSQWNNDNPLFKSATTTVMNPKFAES
ERb coact inh – ER-beta (human) coactivator binding inhibition. actives 1.3% (n = 86,000). TR-FRET ER-beta LBD / SRC1-Cy5 peptide binding; receptor agonist-loaded with 1 µM estradiol. inhibition, % at 25.6 µM. AID 633. Q92731;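 active means compounds whose percent inhibition of the receptor-coactivator binding signal exceeds about 50% in the single-dose screen, limit read from the data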;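 further: 0% = receptor plus peptide wells without compound and 100% = peptide-only wells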
ERa SRC1 pot – ER-alpha (human) coactivator binding potentiation; P03372; TR-FRET ERalpha-LBD/SRC-Cy5 coactivator binding, 2 h; 100 = basal binding, no effect; coactivator binding (% of control), % at 25.6 µM; actives 1.3% (n = 86,000); AID 639; in the data active means activity above about 200%;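 further: binding measured in presence of low estradiol as agonist stimulus; 0% = peptide alone without receptor and 100% = receptor with peptide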
Mac1 fbg inh – inhibitors of human CD11b/CD18 binding to fibrinogen; K562 CD11b/CD18 adhesion to fibrinogen, ATPlite luminescence; Mn2+ added to activate the integrin; inhibition, % at 10 µM; actives 0.54% (n = 93,000); AID 1497;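 active means primary inhibition of 50% or more at 10 µM, then 40% or more on retest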
FAK inh – FAK (human) kinase inhibition; Q05397; biochemical FAK kinase activity assay; actives 0.84% (n = 97,000); inhibition, %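 (tested at 7 µM)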;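 further: 0% = DMSO and 100% = reference compound high control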
ERa SRC1 inh – blocks coactivator binding to human estrogen receptor alpha. P03372. TR-FRET ER-alpha LBD / SRC-1 peptide, estradiol-bound. actives 1.7% (n = 86,000). inhibition, % at 25.6 µM; in the data active means inhibition above about 50%;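 further: 0% = receptor plus peptide control and 100% = peptide only without receptor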
FAK inh conf – FAK (human) inhibition confirmed; shares compounds with FAK inh; FAK kinase biochemical inhibition assay; inhibition, % at 7 µM; actives 28% (n = 750)
* marks the source's active call; other numbers are inactive results; · = not tested or not shown; [ ] = remark or other dose. Compounds with a hit are over-represented: about 3.5% of the library has one in this group of screens. Unless noted, no stated cut-off is given here; in the data, active means inhibition above about 19%; inactive means the rest.

SMILES | Mac1 fbg enh | ERb coact inh | ERa SRC1 pot | Mac1 fbg inh | FAK inh | ERa SRC1 inh | FAK inh conf
CC(=O)N(/N=C1\Sc2ccccc2C1=O)c1cccc(C)c1 | -1 | -7 | 47 | 18 | 19* | 25 | 16
COc1ccc(/C=N/NC(=O)Nc2cccc3nsnc23)c(OC)c1 | 5 | · | · | -15 | 26* | · | 3
CCN(CC)C(=O)CSc1nc2c(sc(=S)n2Cc2ccco2)c(=O)n1-c1ccccc1 | -5 | -7 | 76 | 12 | 20* | 1 | 4
COCCCNc1c2c3c(cccc3[nH]c1=O)C(=O)c1ccccc1-2 | 0 | 0 | 89 | 10 | 20* | -16 | 10
O=C(OCC(=O)N1CCN(C(=O)c2ccco2)CC1)c1cc(-c2ccc(Cl)c(Cl)c2Cl)nc2ccccc12 | 42 | 15 | 121 | -16 | 35* | 38 | 19*
CCCOc1ccc(N)cc1N | 2 | 99*[fluorescence artefact?] | -3 | -13 | 22* | 99*[fluorescence artefact?] | 0
COc1ccc(C)cc1NC(=O)c1ccoc1C | -3 | 14 | 71 | -12 | -1 | 4 | ·
O=C1C(Nc2cccc(O)c2)=C(N2CCCCC2)C(=O)c2ccccc21 | · | · | · | · | 27* | · | 4
Cc1cc(C)cc(N(C(=O)c2cc3ccccc3oc2=O)C2C=CS(=O)(=O)C2)c1 (stereo not given) | -3 | · | · | -13 | · | · | ·
Cc1ccc(-c2onc3ccc(C=O)cc23)cc1 | 2 | 21 | 97 | -15 | 22* | 10 | 30*
CCOC(=O)Nc1ccc2c(c1)N(C(=O)CCN1CCOCC1)c1ccccc1S2=O (stereo not given) | 4 | -13 | 124 | -2 | 4 | -8 | ·
O=C1Nc2ccccc2S/C1=C/Nc1cccc(Cl)c1 | 21 | · | · | -1 | 26* | · | 6
O=C(O)c1ccc(SCc2cnc(Cl)s2)cc1 | · | · | · | · | -7 | · | ·
CC(Sc1nc(NCc2ccccc2)nc(N(C)C)n1)C(=O)Nc1ccccc1 (stereo not given) | 2 | · | · | 5 | 22* | · | 10
Cc1cc(NC(=O)C2CC(c3ccc(Cl)cc3)=NO2)no1 (stereo not given) | 0 | -5 | 97 | -6 | -5 | -7 | ·
CCCn1nnnc1SCC(=O)N1CCCc2ccccc21 | 2 | -11 | 109 | -16 | -3 | -4 | ·
COc1cccc(-c2nc(NCc3ccco3)c3ccccc3n2)c1O | · | 6 | 71 | · | 3 | -1 | ·
Cn1c(Cn2c(=O)sc3ccccc32)nnc1SCC(=O)Nc1cccc(Cl)c1 | · | 10 | 97 | · | · | 3 | ·
COC(=O)CSc1nc2c(c(-c3ccc(C)o3)c1C#N)CCCC2 | 0 | 2 | 95 | 7 | 2 | 1 | ·
CCN1CCN(CCNC(=O)C2CCCN(Cc3nc(-c4cccc(Cl)c4)oc3C)C2)CC1 (stereo not given) | 0 | -4 | 90 | 6 | 1 | -6 | ·
CCC(=O)N1CCN(c2ccc(NC(=O)COc3ccccc3Cl)cc2)CC1 | -5 | -10 | 115 | 21 | 2 | -4 | ·
O=C(COC(=O)c1cccc2c1C(=O)c1ccccc1C2=O)NC1CCCCC1 | 4 | · | · | 3 | · | · | ·
O=C1Nc2ccccc2C12OCC(COc1ccc(Cl)cc1)O2 (stereo not given) | 10 | -27 | 99 | 12 | 20* | -21 | 1
O=C(N1CCOCC1)N1c2ccccc2Sc2ccccc21 | · | · | · | · | 40* | · | 2
CCc1nc(SCC(=O)c2ccc3c(c2)OCCO3)c2ccccc2n1 | 3 | · | · | 22 | 22* | · | 8
SMILES | Mac1 fbg enh | ERb coact inh | ERa SRC1 pot | Mac1 fbg inh | FAK inh | ERa SRC1 inh | FAK inh conf
O=c1[nH]c2cc3c(cc2cc1CN(Cc1cccnc1)Cc1nnnn1Cc1ccco1)OCCO3 | 5 | · | · | 7 | 2 | · | ·
Cc1sc(NC(=O)CSc2nnc(COc3ccccc3)n2C)c(C#N)c1C | · | 3 | 131 | · | 1 | 1 | ·
Clc1ccc(OCc2nn3c(-c4ccco4)nnc3s2)c(Cl)c1 | 29 | 50 | 173 | -2 | 39* | 66*[fluorescence artefact?] | 18
CCOc1cc(/C=C2/C(=O)N(c3ccccc3)N=C2C)ccc1OC(=O)c1ccco1 | · | · | · | · | -6 | · | ·
N#Cc1c(-c2ccco2)cc(-c2cccnc2)nc1N | 3 | 37 | 73 | -3 | 20* | 48 | 6
O=C(c1ccc(Cl)cc1)N1CCC(O)(CSc2ccc(Cl)cc2)CC1 | · | · | · | · | -9 | · | ·
Clc1ccc(-n2nnnc2Sc2ncnc3sccc23)cc1 | · | -13 | 95 | · | 10 | -11 | ·
CC(c1ccccc1)N1C(=O)c2ccccc2C1O (stereo not given) | 1 | 8 | 116 | -4 | -12 | 13 | ·
Cc1cc2c(=O)n(Cc3ccco3)c(SCC(=O)N3CCCc4ccccc43)nc2s1 | 8 | -1 | 106 | -2 | 0 | 7 | ·
COc1cc2[nH]c(=S)n(Cc3ccco3)c(=O)c2cc1OC | -2 | -19 | 117 | 5 | -2 | 8 | ·
Clc1ccc2nc(CSc3nc4ccccc4o3)cn2c1 | 16 | -10 | 102 | -32 | 0 | 0 | ·
O=C(COC(=O)C1CC2C=CC1C2)NCc1ccco1 (stereo not given) | 3 | 57* | 162 | -4 | 30* | 72*[fluorescence artefact?] | 3
Cc1cc(OCC(=O)Nc2ccc3c(c2)OCCO3)ccc1Cl | 1 | -4 | 116 | -20 | · | -6 | ·
Cc1sc2nc(C3CC3)nc(SCC(=O)NCc3ccco3)c2c1C | -1 | 34 | 131 | 13 | 31* | 16 | 10
O=C(NNC(=O)c1cc2cc3ccccc3nc2s1)c1cccc(C(F)(F)F)c1 | · | · | · | · | 25* | · | 9
CSc1nc(SCCO)c2sc3nc(-c4ccco4)c4c(c3c2n1)CC(C)(C)OC4 | 100 | · | · | 3 | 28* | · | 1
CCOC(=O)C1CCN(c2cc(=O)n(-c3ccc(OC)cc3)c(=O)[nH]2)CC1 | 2 | · | · | -14 | -1 | · | ·
COc1ccc(-c2nc(-c3ccccc3)c(-c3cccs3)[nH]2)cc1OC | -2 | 1 | 129 | 1 | 24* | -1 | 17
CCN(CC)c1ccc2cc(-c3nc4ccccc4[nH]3)c(=O)oc2c1 | -5 | 6 | 140 | 101 | 53* | 28 | 31*
Cc1c(C(=O)OC(C)C)sc(NC(=O)C2CCCO2)c1C(=O)OC(C)C (stereo not given) | 3 | 1 | 99 | 10 | -1 | 0 | ·
Nc1ccc2c(C(F)(F)F)cc(=O)oc2c1 | -4 | -1 | 113 | -24 | -1 | -5 | ·
CCn1c(SCC(=O)Nc2sc(C)c(C)c2C#N)nnc1C(C)C | 5 | 0 | 140 | -11 | -4 | -1 | ·
CCc1ccc(-c2cc(C(F)(F)F)n3nc(C(=O)Nc4c(C)nn(Cc5ccc(F)cc5)c4C)cc3n2)s1 | 3 | · | · | 20 | -4 | · | ·

Screening data from PubChem BioAssay.
